In PubChem BioAssay (Tox21):
Results filed as inconclusive are left out. The source made the active and inactive calls. Unless noted, calls come from the whole dose curve; as a rule, active = well fitted curve in the direction sought with a large enough effect in the repeat runs; inconclusive = weak or mixed curves; inactive = no such curve, though single readings can be large; an effect the other way counts as inactive or inconclusive.

Key:
[1] = qHTS assay to identify small molecule antagonists of the androgen receptor (AR) signaling pathway using the MDA cell line in the presence of 0.5 nM R1881 - cell viability counter screen (AID 1259242); note: nearly all actives have a fitted effect of over 45% in size; note: potency is the fitted concentration of half-maximal effect
In short: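 Live-cell protease activity was measured by CellTiter-Fluor fluorescence after 30 min. Before that, MDA-kb2 MMTV-luciferase cells had 16 hr at 37C without CO2, exposed to test compounds and 0.5 nM R1881 final.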

[2] = qHTS assay to identify small molecule HDAC inhibitors (AID 1259364); note: top concentration of the series differs between compounds; nearly all actives have a fitted effect of over 45% in size
In short: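 Luminescence read after 30 min room-temperature HDAC-Glo incubation measures cellular class I/II HDAC activity. Compounds were applied for 2 hr at 37 C to HCT-116 wild-type cells seeded the day before.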

[3] = qHTS assay to identify small molecule HDAC inhibitors - cell viability counter screen (AID 1259365); note: series mostly up to about 92 µM; nearly all actives have a fitted effect of over 50% in size
In short: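 Wild-type HCT-116 cells were seeded at 1,500 per well, incubated overnight at 37 C, then exposed to compounds in DMSO for 2hr. Viability was read by CellTiter-Glo luminescence after 30min at room temperature.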

[4] = qHTS assay to identify small molecule agonists of the sonic hedgehog signaling (Shh) pathway - cell viability counter screen (AID 1259366); note: nearly all actives have a fitted effect of over 50% in size; note: potency is the fitted concentration of half-maximal effect
In short: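 NIH/3T3-derived 3T3 Gli1-Luc cells (stable Gli1-responsive firefly luciferase reporter) were seeded, rested 4 hr at 37 C/5% CO2, then exposed to compounds in DMSO for 24 hr; viability was read by CellTiter-Fluor fluorescence in the same wells.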

[5] = qHTS assay to identify small molecule agonists of the sonic hedgehog signaling (Shh) pathway (AID 1259368; calls by dose curve; note: series mostly up to about 92 µM; nearly all actives have a fitted effect of over 15% in size)
In short: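 Luminescence was read after 30 min at room temperature with luciferase reagent. Before that, 3T3Gli1-Luc cells (NIH/3T3 clone, stable Gli1-Luc reporter; 2,000/well) were exposed to compounds for 24 hr at 37C, 5% CO2, compounds being added 4 hr post-plating.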

[6] = qHTS assay to identify small molecule antagonists of the sonic hedgehog signaling (Shh) pathway (AID 1259369; calls by dose curve; note: nearly all actives have a fitted effect of over 45% in size; note: potency is the fitted concentration of half-maximal effect)
In short: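 Antagonist mode: compound added to 3T3 Gli1-Luc cells followed by conditioned-medium stimulation, 24 h at 37 C, 5% CO2. Inhibition taken as loss of Gli1-driven luciferase luminescence.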

[7] = target: Estrogen receptor beta (Homo sapiens) (UniProt Q92731); test: qHTS assay to identify small molecule agonists of the estrogen receptor beta (ER-beta) signaling pathway (AID 1259377; active = well fitted activation curve with a large enough effect in the signal ratio in the repeat runs, not every such curve was filed as active; the % refers to the signal ratio)
Sequence of Estrogen receptor beta (Homo sapiens) (Q92731 whole entry, looked up): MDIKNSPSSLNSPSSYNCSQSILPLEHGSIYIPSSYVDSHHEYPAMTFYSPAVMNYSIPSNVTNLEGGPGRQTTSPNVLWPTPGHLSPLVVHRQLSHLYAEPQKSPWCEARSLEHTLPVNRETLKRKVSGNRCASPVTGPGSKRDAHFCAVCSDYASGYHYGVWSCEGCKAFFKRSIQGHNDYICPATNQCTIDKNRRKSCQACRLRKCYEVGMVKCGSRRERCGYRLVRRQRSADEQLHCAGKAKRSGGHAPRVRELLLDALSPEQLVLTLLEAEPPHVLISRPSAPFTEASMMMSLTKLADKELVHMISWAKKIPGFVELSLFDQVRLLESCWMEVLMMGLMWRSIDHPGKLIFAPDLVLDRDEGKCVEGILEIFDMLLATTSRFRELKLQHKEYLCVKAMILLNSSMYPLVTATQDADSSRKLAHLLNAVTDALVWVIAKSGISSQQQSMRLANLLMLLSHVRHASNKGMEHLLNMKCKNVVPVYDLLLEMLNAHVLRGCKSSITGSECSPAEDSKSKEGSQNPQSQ
In short: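 ER-beta-UAS-bla HEK293T (GripTite) cells carrying a UAS-driven beta-lactamase reporter, in medium with 2% charcoal-stripped FBS, were exposed to compounds for 16 hr at 37C; LiveBLAzer B/G FRET substrate was then added and fluorescence read after 2 hours at room temperature.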

[8] = target: Estrogen receptor beta (Homo sapiens) (UniProt Q92731); test: qHTS assay to identify small molecule antagonists of the estrogen receptor beta (ER-beta) signaling pathway (AID 1259378; active = well fitted inhibition curve with a large enough effect in the signal ratio in the repeat runs, not every such curve was filed as active; the % refers to the signal ratio; note: potency is the fitted concentration of half-maximal effect)
In short: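 Antagonist mode: compounds added to beta-lactamase reporter HEK293T ER-beta-UAS cells stimulated with E2 (1nM final), 16 hr at 37C. LiveBLAzer B/G FRET substrate, 2 hours room temperature, fluorescence read-out.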

[9] = qHTS assay to identify small molecule antagonists of the estrogen receptor beta (ER-beta) signaling pathway - cell viability counter screen (AID 1259382); note: nearly all actives have a fitted effect of over 55% in size; note: potency is the fitted concentration of half-maximal effect
In short: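 Cytotoxicity was measured in the same wells by CellTiter-Glo luminescence after 30 min at room temperature. Cells were ER-beta-bla HEK293T in charcoal-stripped serum, given compound together with 1 nM E2 and incubated 16 h at 37C.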

[10] = target: Estrogen receptor (Homo sapiens) (UniProt P03372); test: qHTS assay to identify small molecule agonists of the estrogen receptor alpha (ER-alpha) signaling pathway in the presence of an antagonist (AID 1259383; calls by dose curve; note: top concentration of the series differs between compounds; nearly all actives have a fitted effect of over 15% in size)
Sequence of Estrogen receptor (Homo sapiens) (P03372 whole entry, looked up): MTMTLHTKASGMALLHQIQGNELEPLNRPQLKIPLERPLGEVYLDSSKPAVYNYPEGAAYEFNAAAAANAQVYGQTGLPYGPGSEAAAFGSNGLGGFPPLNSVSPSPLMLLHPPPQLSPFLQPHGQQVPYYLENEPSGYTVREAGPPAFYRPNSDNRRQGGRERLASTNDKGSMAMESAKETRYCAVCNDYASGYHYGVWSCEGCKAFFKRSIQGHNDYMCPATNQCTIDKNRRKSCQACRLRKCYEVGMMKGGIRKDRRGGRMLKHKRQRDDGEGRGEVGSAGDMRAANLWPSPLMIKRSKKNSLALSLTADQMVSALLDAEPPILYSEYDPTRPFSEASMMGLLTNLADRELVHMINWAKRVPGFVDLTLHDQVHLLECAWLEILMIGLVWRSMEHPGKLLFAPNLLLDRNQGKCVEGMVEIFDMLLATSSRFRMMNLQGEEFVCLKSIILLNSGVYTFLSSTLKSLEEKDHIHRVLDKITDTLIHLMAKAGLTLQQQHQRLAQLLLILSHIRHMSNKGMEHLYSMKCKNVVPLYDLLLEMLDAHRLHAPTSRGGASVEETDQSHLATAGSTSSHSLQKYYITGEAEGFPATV
In short: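 Agonist-mode confirmation run in the presence of 10.0nM (final) ICI-182,780 antagonist. The reporter was ERE-driven luciferase in VM7Luc4E2 cells, grown in charcoal-stripped serum. Cells were exposed to 15-concentration compound series for 22hr, then ONE-Glo luminescence was read.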

[11] = qHTS assay to identify small molecule agonists or antagonists of the thyroid stimulating hormone receptor (TSHR) signaling pathway - wild type cell line counter screen (AID 1259384; calls by dose curve)
In short: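 Counter screen in untransfected Hek293: compounds (15-point titration, triplicate) plus phosphodiesterase inhibitor Ro20-1724 added after 18 h plating; 30 min RT. Intracellular cAMP via competitive d2/cryptate immunoassay, 1 h incubation.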

[12] = target: Thyrotropin receptor (Homo sapiens) (UniProt P16473); test: qHTS assay to identify small molecule antagonists of the thyroid stimulating hormone receptor (TSHR) signaling pathway (AID 1259385; calls by dose curve; note: nearly all actives have a fitted effect of over 20% in size; note: potency is the fitted concentration of half-maximal effect)
Sequence of Thyrotropin receptor (Homo sapiens) (P16473 whole entry, looked up): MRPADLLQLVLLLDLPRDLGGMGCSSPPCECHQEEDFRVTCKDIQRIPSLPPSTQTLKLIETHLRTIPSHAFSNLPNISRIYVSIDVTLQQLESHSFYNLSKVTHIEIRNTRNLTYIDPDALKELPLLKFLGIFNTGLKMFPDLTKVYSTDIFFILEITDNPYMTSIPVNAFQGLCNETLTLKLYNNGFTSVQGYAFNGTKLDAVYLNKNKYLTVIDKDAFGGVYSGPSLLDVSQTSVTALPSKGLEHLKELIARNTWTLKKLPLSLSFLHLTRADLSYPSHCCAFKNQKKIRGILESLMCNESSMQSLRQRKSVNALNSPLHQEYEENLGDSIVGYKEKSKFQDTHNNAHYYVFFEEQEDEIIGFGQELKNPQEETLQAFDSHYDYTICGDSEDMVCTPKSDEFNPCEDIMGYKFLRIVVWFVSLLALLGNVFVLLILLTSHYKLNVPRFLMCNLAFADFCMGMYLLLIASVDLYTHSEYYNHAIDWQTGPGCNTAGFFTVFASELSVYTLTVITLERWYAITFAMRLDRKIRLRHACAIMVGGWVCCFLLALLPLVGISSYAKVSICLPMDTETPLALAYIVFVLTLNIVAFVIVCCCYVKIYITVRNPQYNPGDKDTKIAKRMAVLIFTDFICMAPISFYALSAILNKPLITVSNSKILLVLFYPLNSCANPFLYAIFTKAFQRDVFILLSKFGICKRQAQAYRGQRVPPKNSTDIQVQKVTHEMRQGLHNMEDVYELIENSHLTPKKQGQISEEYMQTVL
In short: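 Antagonist mode: compound-treated TSHR-expressing HEK293 cells were stimulated with 1.5 ng/mL TSH (final) in presence of Ro20-1724 for 30 min at RT. HTRF cAMP detection after 1 h; each compound tested at 15 concentrations, triplicate.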

[13] = qHTS assay to identify small molecule antagonists of the sonic hedgehog signaling (Shh) pathway - cell viability counter screen (AID 1259367); note: nearly all actives have a fitted effect of over 55% in size
In short: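 CellTiter-Fluor signal in conditioned medium-stimulated 3T3 Gli1-Luc cells, 23 hr compound exposure, 37C.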

[14] = qHTS assay to identify small molecule agonists of the androgen receptor (AR) signaling pathway in the presence of an antagonist - cell viability counter screen (AID 1259379); note: nearly all actives have a fitted effect of over 25% in size; note: potency is the fitted concentration of half-maximal effect
In short: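 Cytotoxicity counter-screen run in the same wells as the nilutamide-challenged (3.0 µM final) AR agonist assay in MDA-kb2 cells. Compounds tested at 15 concentrations for 16 h, 37 °C without CO2; CellTiter-Fluor fluorescence read.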

[15] = qHTS assay to identify small molecule agonists of the estrogen receptor beta (ER-beta) signaling pathway - cell viability counter screen (AID 1259380); note: nearly all actives have a fitted effect of over 30% in size; note: potency is the fitted concentration of half-maximal effect
In short: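 Cell viability counter screen: CellTiter-Glo luminescence (30 min, room temperature) measured in the same wells as the beta-lactamase readout, after 16 hr compound exposure at 37C of ER-beta-bla HEK293T cells in 2% charcoal-stripped FBS medium.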

[16] = qHTS assay to identify small molecule agonists of the estrogen receptor alpha (ER-alpha) signaling pathway in the presence of an antagonist - cell viability counter screen (AID 1259386); note: nearly all actives have a fitted effect of over 30% in size; note: potency is the fitted concentration of half-maximal effect
In short: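 Compounds tested at 15 concentrations for 22 h at 37C alongside 10.0nM (final) ICI-182,780 antagonist, in VM7Luc4E2 cells grown in phenol red-free, charcoal-stripped medium. Viability read by CellTiter-Fluor fluorescence after 1 h reagent incubation.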

[17] = target: Androgen receptor (Homo sapiens) (UniProt P10275); test: qHTS assay to identify small molecule agonists of the androgen receptor (AR) signaling pathway in the presence of an antagonist (AID 1259381; calls by dose curve; note: nearly all actives have a fitted effect of over 15% in size)
Sequence of Androgen receptor (Homo sapiens) (P10275 whole entry, looked up): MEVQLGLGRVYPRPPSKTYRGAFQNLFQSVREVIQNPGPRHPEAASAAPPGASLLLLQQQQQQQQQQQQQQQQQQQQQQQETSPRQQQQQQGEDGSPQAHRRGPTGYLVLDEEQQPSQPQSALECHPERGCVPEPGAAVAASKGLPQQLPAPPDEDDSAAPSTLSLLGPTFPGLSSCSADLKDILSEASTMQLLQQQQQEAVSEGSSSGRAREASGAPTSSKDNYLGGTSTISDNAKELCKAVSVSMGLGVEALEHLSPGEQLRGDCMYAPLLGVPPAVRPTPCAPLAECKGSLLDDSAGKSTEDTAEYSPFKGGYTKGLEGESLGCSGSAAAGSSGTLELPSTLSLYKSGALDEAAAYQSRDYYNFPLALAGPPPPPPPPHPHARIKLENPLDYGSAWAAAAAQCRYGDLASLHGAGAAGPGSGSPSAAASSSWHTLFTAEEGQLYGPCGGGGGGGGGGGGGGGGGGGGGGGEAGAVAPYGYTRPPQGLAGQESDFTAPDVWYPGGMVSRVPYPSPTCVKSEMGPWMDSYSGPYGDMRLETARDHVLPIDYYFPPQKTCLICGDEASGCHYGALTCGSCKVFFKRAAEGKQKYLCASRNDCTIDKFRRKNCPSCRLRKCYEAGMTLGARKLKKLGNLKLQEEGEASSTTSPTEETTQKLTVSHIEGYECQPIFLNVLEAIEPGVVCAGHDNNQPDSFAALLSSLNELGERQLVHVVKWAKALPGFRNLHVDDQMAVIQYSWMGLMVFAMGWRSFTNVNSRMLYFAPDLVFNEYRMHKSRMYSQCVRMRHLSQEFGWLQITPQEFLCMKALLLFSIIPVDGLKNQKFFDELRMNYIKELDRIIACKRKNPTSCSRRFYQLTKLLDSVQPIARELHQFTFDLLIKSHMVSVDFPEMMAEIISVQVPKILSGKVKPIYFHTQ
In short: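 Agonist-mode confirmation run against 3.0 uM final nilutamide: compounds titrated at 15 concentrations onto MDA-kb2 MMTV-luciferase reporter cells. Luminescence measured with ONE-Glo following 16 hr incubation, 37C, 0% CO2.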

Measured: Potency

Cc1nc(Nc2ncc(C(=O)Nc3c(C)cccc3Cl)s2)cc(N2CCN(CCO)CC2)n1
inactive: [1] | [2] | [3] | [5] | [6] | [7] | [9] | [10] | [11]
active: [4] 0.075 µM | [8] 23.7 µM | [12] 26.6 µM

[O]=[Zr]
inactive: [1] | [2] | [3] | [13] | [5] | [14] | [15] | [9] | [11] | [12] | [16]

CCN(CC)c1ccc(N)cc1
inactive: [3] | [11]
active: [1] 17.7 µM | [4] 35.3 µM | [14] 19.9 µM | [9] 49.9 µM | [16] 28.1 µM

C=CC(C)C#N (centres undefined)
inactive: [1] | [3] | [4] | [13] | [5] | [6] | [14] | [15] | [9] | [16]

CN1[C@@H]2CC[C@@H]1CC(OC(=O)C(CO)c1ccccc1)C2 (some centres undefined)
inactive: [1] | [2] | [3] | [4] | [13] | [6] | [14] | [15] | [9] | [16]

C=CCCCCCCC=C
inactive: [1] | [2] | [3] | [5] | [14] | [15] | [9] | [16]
active: [6] 30.7 µM

Cc1cccc(Br)c1
active: [6] 27.4 µM | [15] 27.4 µM
inactive: [1] | [2] | [3] | [4] | [5] | [14] | [11] | [12] | [16]

Cc1ccc(N)cc1O
inactive: [1] | [3] | [4] | [13] | [5] | [14] | [17] | [10] | [11]

C=CC(=C)CCC=C(C)C
inactive: [1] | [2] | [3] | [13] | [5] | [6] | [8] | [14] | [15] | [9] | [16]

CCCCCCC(C)OC(=O)COc1nc(F)c(Cl)c(N)c1Cl (centres undefined)
active: [15] 68.6 µM
inactive: [1] | [2] | [4] | [13] | [5] | [14] | [9] | [11] | [12] | [16]

COC(=O)NCCC[Si](OC)(OC)OC
inactive: [1] | [2] | [3] | [4] | [5] | [7] | [8] | [14] | [15] | [9] | [11] | [12] | [16]
